Assay outcomes (PubChem)
RPL19A-GFP yeast: RPL19A-GFP expression modulators in yeast, primary screen, cell-based, S. cerevisiae, multiplex flow cytometry, MLPCN. S. cerevisiae RPL19A-GFP strain, 3 h; hits give low values. 330,000 compounds, 0.3% hits. percent response vs DMSO, % at 10 µM. AID 2025, 2009;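 active means percent response vs DMSO below 50%; inconclusive means fewer than 70 events counted for the yeast strain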;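 further: median channel GFP fluorescence of the barcoded RPL19A-GFP strain; ratio of sample median GFP to plate DMSO average so 100% = DMSO; lower means less RPL19A-GFP as with rapamycin TOR inhibition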
CIT2 TOR yeast: modulators of CIT2-GFP expression in yeast, primary screen, S. cerevisiae, GFP fusion, multiplex flow cytometry, MLPCN library. S. cerevisiae CIT2-GFP strain, 3 h; 100 means same as DMSO wells. AID 2029, 2009. GFP response vs DMSO, % at 10 µM. 320,000 compounds, 0.065% hits;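 active means GFP response relative to DMSO above a set limit, near the screen mean plus 3 SD, cut at about 150% in these data; inconclusive means Fewer than 70 cells measured for a yeast strain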;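 further: ratio of well median GFP fluorescence to mean of DMSO wells on the plate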
LAP4 TOR yeast: modulators of LAP4-GFP expression in yeast, primary screen, S. cerevisiae, multiplex flow cytometry, MLPCN library; 3 h; median GFP as percent of DMSO wells; GFP response vs DMSO, % at 10 µM; 320,000 compounds, 0.34% hits;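 active means GFP response vs DMSO above a set limit, about the screen mean plus 3 SD, cut at about 150% in these data; inconclusive means under 70 cell events counted for the yeast strain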
MEP2 TOR yeast: modulators of MEP2-GFP levels in yeast, primary screen, S. cerevisiae, multiplex flow cytometry, MLPCN library. S. cerevisiae MEP2-GFP strain, 3 h; 100% = DMSO control level. GFP response vs DMSO, % at 10 µM. 330,000 compounds, 0.51% hits. AID 2016, 2009;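 active means GFP response versus DMSO above a set limit, roughly screen mean plus 3 SD, cut at about 180% in these data; inconclusive means fewer than 70 cells counted for a yeast strain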;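 further: median GFP fluorescence of the barcode-gated MEP2-GFP cells per well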
AGP1-GFP MLPCN: modulators of AGP1-GFP expression in yeast TOR pathway, primary screen, cell-based, multiplex flow cytometry, S. cerevisiae, MLPCN library. 3 h; GFP as percent of DMSO wells. GFP response vs DMSO, % at 10 µM. 320,000 compounds, 0.02% hits. AID 2066, 2009;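 active means GFP response relative to DMSO above a set limit, near screen average plus 3 SD, cut at about 150% in these data; inconclusive means fewer than 70 cells counted for the yeast strain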;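 further: median GFP channel fluorescence of the gated AGP1 strain per well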
Pemphigus Ab inh: inhibitors of pemphigus antibody binding to DSG3, primary screen, biochemical, bead-based, flow cytometry, scFv-GFP | Desmoglein-3 (Homo sapiens), P32926 | DSG3-coupled beads, scFv-anti-DSG3-GFP binding; hits give low values | binding (percent of control), % at 10 µM | 310,000 compounds, 0.48% hits;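 active means binding more than 3 SD below its plate's average and above zero; inconclusive means below that plate limit but binding exactly zero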;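 further: hits lower antibody fragment binding to DSG3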
Target sequence (P32926 whole entry, looked up, the tested form may be a part): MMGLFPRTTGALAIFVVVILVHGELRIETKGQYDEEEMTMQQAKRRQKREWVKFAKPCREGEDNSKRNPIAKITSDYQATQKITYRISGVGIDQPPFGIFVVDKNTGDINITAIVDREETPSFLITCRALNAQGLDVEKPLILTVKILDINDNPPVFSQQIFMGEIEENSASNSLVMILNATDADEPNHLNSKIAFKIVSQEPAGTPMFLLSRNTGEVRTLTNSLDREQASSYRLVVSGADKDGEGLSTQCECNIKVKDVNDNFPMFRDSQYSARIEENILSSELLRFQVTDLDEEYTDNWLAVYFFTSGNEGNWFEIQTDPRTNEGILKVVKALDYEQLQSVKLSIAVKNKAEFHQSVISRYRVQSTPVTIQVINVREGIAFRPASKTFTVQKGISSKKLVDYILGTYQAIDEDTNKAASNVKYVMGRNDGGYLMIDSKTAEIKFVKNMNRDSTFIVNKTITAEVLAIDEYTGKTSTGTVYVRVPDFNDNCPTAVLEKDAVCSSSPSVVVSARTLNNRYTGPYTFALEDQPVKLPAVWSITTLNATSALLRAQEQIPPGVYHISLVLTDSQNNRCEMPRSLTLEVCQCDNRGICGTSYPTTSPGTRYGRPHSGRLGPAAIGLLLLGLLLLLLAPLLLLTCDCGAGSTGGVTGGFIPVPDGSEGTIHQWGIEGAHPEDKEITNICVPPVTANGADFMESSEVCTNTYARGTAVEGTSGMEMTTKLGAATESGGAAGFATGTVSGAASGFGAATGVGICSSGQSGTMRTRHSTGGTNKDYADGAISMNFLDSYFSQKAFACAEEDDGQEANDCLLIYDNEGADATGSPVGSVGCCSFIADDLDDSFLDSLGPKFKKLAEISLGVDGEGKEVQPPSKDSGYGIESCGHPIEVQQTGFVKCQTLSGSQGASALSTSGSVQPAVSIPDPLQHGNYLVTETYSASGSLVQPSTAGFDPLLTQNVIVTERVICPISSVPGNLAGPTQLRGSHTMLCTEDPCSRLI
* = called active by the depositor; ? = inconclusive; · = no result given; + = active, no number; [ ] = another dose, or the depositor's remark. The list is not random: actives were taken first. Their share in the collection is about 1.2%.

SMILES	RPL19A-GFP yeast	CIT2 TOR yeast	LAP4 TOR yeast	MEP2 TOR yeast	AGP1-GFP MLPCN	Pemphigus Ab inh
CSC1=NC(=O)/C(=C/c2ccc(SC)cc2)S1	78.3	51.2	175.6*	98.0	84.1	109.6
O=C(O)Cc1sc(Nc2ccc(F)cc2)nc1-c1cccs1	80.0	61.6	194.9*	95.8	65.9	100.0
CCOC(=O)c1nc(NCc2ccccc2)sc1C	97.5	86.7	103.2	96.8	90.5	99.5
COc1ccc(C2(c3ccc(OC)cc3)NC(=O)N(CC(=O)Nc3ccc(N4CCOCC4)cc3)C2=O)cc1	89.2	86.4	91.9	94.4	90.8	3.0*
O=C(C1CC1)N1CCc2cc(S(=O)(=O)NCC3COc4ccccc4O3)ccc21 (configuration not stated)	22.9*[may fluoresce violet]	?	74.5	302.9*[may fluoresce violet]	?	99.5
c1ccc(OCCSc2nc3ccccc3[nH]2)cc1	44.4*[may fluoresce violet]	?	103.3	182.2*[may fluoresce violet]	·	68.1
O=C(Nc1ccccc1Cl)Nc1ccnn1C1CCN(C(=O)CCN2CCCO2)CC1	94.7	93.1	89.0	96.0	94.7	106.9
CC1(C)Cc2cccc(OCC(=O)Nc3ccccc3C(F)(F)F)c2O1	104.2	103.5	113.0	128.9	103.7	76.7*
CC(Sc1nccn1C)C(=O)Nc1ccc(Cl)cn1 (configuration not stated)	87.5	84.4	91.9	98.2	93.7	101.6
O=C1CCc2cc(S(=O)(=O)Nc3ccccc3)ccc2N1	97.7	93.4	101.0	98.6	100.8	106.7
Cc1cccc(OCC(=O)Nc2ccc(N3CCN(C(=O)c4ccccc4)CC3)cc2)c1C	102.1	·	102.6	90.3	103.8	·
COc1ccccc1N(CC(=O)NCc1ccco1)S(=O)(=O)c1ccc(C)cc1	102.8	96.3	89.5	106.5	97.7	-59.7*
COc1cc2ccccc2cc1-c1nnc(COc2ccccc2)o1	96.6	94.7	103.8	98.7	93.7	89.8*
Cc1cc(C)c2oc(=O)cc(CN3CCC(C)CC3)c2c1	101.0	96.1	86.7	97.1	92.6	95.7
Cc1cc2cc(CN(Cc3cccs3)C(=S)NCC3CCCO3)c(=O)[nH]c2cc1C (configuration not stated)	97.7	95.9	108.5	104.4	103.3	103.7
C/C(=N\NC(=O)COc1ccccc1-c1ccccc1)c1cccnc1	103.4	97.5	94.1	99.7	105.5	99.5
CC(C)c1ccc(N2C(=O)CC(Sc3ncn[nH]3)C2=O)cc1 (configuration not stated)	97.5	98.8	·	75.6	81.7	102.1
COc1ccc(S(=O)(=O)N2CCOCC2)cc1NC(=O)C1CCCCN1S(=O)(=O)c1ccccc1 (configuration not stated)	·	·	·	·	·	108.7
COc1ccc(Nc2cc(C(=O)NCCCN3CCN(C)CC3)c3ccccc3n2)cc1	47.4*[may fluoresce violet]	?	95.6	244.1*[may fluoresce violet]	20.8	101.9
CCN1/C(=C/C=C/c2oc3ccc4ccccc4c3[n+]2CC)Oc2ccc3ccccc3c21	391.6	+[may fluoresce green]	+[may fluoresce green]	+[may fluoresce green]	·	·
Cc1cccc(NC(=O)CN2C(=O)NC(C)(c3ccc4c(c3)OCO4)C2=O)c1 (configuration not stated)	20.4*[may fluoresce violet]	?	72.0	289.3*[may fluoresce violet]	19.0	97.2
CCCOc1ccc(C(=O)Nc2ccc(N3CCOCC3)cc2N2CCOCC2)cc1OCC	·	·	·	·	·	111.7
COc1cc(SC)ccc1C(=O)NCCCn1ccnc1	39.4*[may fluoresce violet]	?	138.4	574.8*[may fluoresce violet]	?	117.9
COc1ccc(/C=N/NC(=O)Cn2nc([N+](=O)[O-])cc2C)c(OC)c1OC	32.6*[may fluoresce violet]	?	100.3	208.0*[may fluoresce violet]	?	·
COc1ccc(C2CC(c3cccc(Cl)c3)=NN2c2ccc(S(N)(=O)=O)cc2)cc1 (configuration not stated)	·	·	·	·	·	99.5
